Shown are actives, neighbours in structure and some others; about 2.5% of the full set was active somewhere.
D2 ag-1: Beta-Arrestin HTS for Positive Allosteric Modulators of the Human D2 Dopamine Receptor: Agonists; activation, % (no concentration beside the values); hit rate 0.084% among 360,000; D(2) dopamine receptor (Homo sapiens), P14416; DiscoveRx PathHunter D2 beta-arrestin, luminescence, 90 min; 100% = 57 uM dopamine signal; in the data active = activation above about 40%; inconclusive = between about 15% and that limit
Target sequence (P14416 whole entry, looked up): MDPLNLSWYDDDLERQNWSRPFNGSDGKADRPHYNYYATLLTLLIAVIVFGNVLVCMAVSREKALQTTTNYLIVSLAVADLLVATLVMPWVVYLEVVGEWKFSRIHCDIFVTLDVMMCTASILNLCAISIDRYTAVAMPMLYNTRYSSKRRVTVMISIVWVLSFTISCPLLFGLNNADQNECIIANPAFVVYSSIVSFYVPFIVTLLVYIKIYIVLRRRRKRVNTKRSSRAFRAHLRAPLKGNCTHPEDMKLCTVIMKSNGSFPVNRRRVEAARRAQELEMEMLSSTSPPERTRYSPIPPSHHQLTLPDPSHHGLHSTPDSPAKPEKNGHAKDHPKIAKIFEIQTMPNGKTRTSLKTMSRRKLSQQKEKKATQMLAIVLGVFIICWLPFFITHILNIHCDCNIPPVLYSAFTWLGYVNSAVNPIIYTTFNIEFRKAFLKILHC
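DiscoveRx PathHunter D2 beta-arrestin cells (2,100/well) attached overnight, then compound-stimulated 90 min at 37 C in HBSS/10 mM HEPES/0.1% Tween-20 buffer; beta-galactosidase complementation read by luminescence after 1 h at ambient temperature. Dopamine 57 uM final (EC100) as control.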
D2 antagonist: HTS Assay for Allosteric Antagonists of the Human D2 Dopamine Receptor: Primary Screen for Antagonists. D(2) dopamine receptor (Homo sapiens), P14416. HEK293 TREx D2 cells, calcium flux, dopamine EC80. inhibition, % at 10 µM. hit rate 2% among 340,000; in the data active = inhibition above about 30%; inactive = below that, where a call was filed; also: 0% is about no effect
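Overnight-induced (tetracycline, 30 C) HEK293 T-REx cells carrying force-coupled D2 receive a no-wash calcium dye, then compound, then EC80 dopamine at 180 s; signals are read kinetically throughout.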
D2 PAM-1: Beta-Arrestin HTS for Positive Allosteric Modulators of the Human D2 Dopamine Receptor: Potentiators; D(2) dopamine receptor (Homo sapiens), P14416; DiscoveRx D2 beta-arrestin cells, luminescence, 90 min; 100% = 57 uM dopamine signal; potentiation, % (test concentration not listed); hit rate 0.23% among 360,000; in the data active = potentiation above about 50%; inconclusive = mostly about 30% to 49%
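D2 cells co-treated with compound plus 50 nM dopamine (EC20) for 90 min at 37 deg C to detect potentiation. Beta-arrestin recruitment was read as enzyme-fragment luminescence after 1 h at ambient temperature. Full response was set by 57 uM dopamine.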
Apoferritin bind: qHTS Assay for Identification of Novel General Anesthetics. apoferritin/1-aminoanthracene competitive binding, fluorescence. Potency, µM (highest dose often 77.5 µM), inactives show at the top dose activity change, negative = displacement, actives largely listed as inhibitors. hit rate 0.074% among 350,000. AID 485281, 2010; active = well fitted inhibition curve with a large enough effect; inconclusive = small, poorly fitted or top-dose-only effect; inactive = no such curve, though single readings can be large or run the other way; also: potency is read from the fitted curve at half-maximal effect; % is scaled to controls: 0 for no effect and ±100 for the full control effect; nearly all actives have a fitted effect of over 20% in size
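In PBS, apoferritin at 10 uM is loaded with 1-AMA from a 50% saturated solution. After 10 min of compound exposure at ambient temperature, reduced 535 nm fluorescence indicates probe displacement.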
D2 ag-2: HTS Assay for Allosteric Agonists of the Human D2 Dopamine Receptor: Primary Screen for Agonists; D(2) dopamine receptor (Homo sapiens), P14416; HEK293 T-REx D2 cells, calcium flux agonist mode; activation, % at 2 µM; hit rate 0.53% among 340,000;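 active = activation over 3 SD above normal in the single-dose calcium agonist read, cut at about 30% in these data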; also: 0% is about no effect
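HEK293 Trex D2 cells, tetracycline-induced, o/n 30 C 5% CO2; no-wash Ca dye, RT 30–90 min; 10-cycle baseline, 23 nl cpd added, kinetic Ca read 180 s; agonist hits = positive Ca response.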
D2 PAM-2: HTS Assay for Positive Allosteric Modulators of the Human D2 Dopamine Receptor: Primary Screen for Potentiators; HEK293 T-REx D2, calcium flux, EC20 dopamine potentiation; potentiation, % at 10 µM; hit rate 0.34% among 340,000; AID 485347, 2010;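 active = potentiation over 3 SD above the plate norm, cut at about 30% in these data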; also: 0% is about no effect
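Tetracycline-induced Hek293 Trex D2 cells, force-coupled to calcium, loaded with no-wash calcium dye. Compound added with 180 s kinetic read for agonism, then EC20 dopamine and a further 180 s read for potentiation.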
Numbers without * were called inactive; ? = inconclusive; nt = no result given; ! = not active in a repeat.

SMILES	D2 ag-1	D2 antagonist	D2 PAM-1	Apoferritin bind	D2 ag-2	D2 PAM-2
COc1ccc(-c2ccc(-c3noc(-c4ccccc4)n3)c(OC)n2)cc1	-2.3	31.3*	-12.5	-12.5%	0.7	-6.9
O=C(O)CCCC(=O)Nc1ccc(N2CCCC2)cc1	5.1	-2.7	69.2*	-6.6%	-0.1	1.0
C=Cn1cc(CNC[C@H]2O[C@@H](n3cnc4c(=O)[nH]c(N)nc43)[C@H](O)[C@@H]2O)c(C)n1	-2.3	nt	-1.1	nt	nt	nt
COc1ccc(Cn2c(=O)[nH]c3cc(C(=O)NCCCN4CCCCCC4)ccc3c2=O)cc1	2.7	-4.2	-10.2	-13.3%	-0.2	-6.6
COc1cccc(CC2(CO)CCCN(Cc3ccc4c(c3)OCCO4)C2)c1 (configuration not stated)	-4.6	56.2*	-5.7	-13.9%	0.4	-27.9
O=C(Nc1ccc(NC(=O)C2CC2)nc1)c1cccnc1	-0.3	38.0*	-15.5	-5.7%	1.1	2.4
COC(=O)c1cc(C(=O)OC)cc(-n2c(C)cc(C(=O)COC(=O)CNS(=O)(=O)c3ccc(C)cc3)c2C)c1	-1.2	59.5*	-1.7	-22.0%	-0.6	-17.6
C=C1C(=O)C=C[C@]2(C)C[C@@H]3OC(=O)[C@](C)(O)[C@H]3C[C@@H]12	-2.4	36.7*	-8.9	-7.6%	0.3	-4.6
CCOc1ccc(NC(=O)CN2CCN(c3ccccc3C)CC2)cc1S(=O)(=O)N1CCCC1	-0.5	34.7*	-27.8	nt	0.6	-26.4
CCc1ccccc1NC(=O)Cn1nnc(C(=O)NCc2cccc(OC)c2)c1N	-5.9	nt	-14.2	2.8%	0.0	69.6*!
COc1ccccc1N1CCN(C(=S)Nc2ccccc2)CC1	4.8	47.2*	-12.4	-6.1%	0.3	-5.2
CCCC(C)NS(=O)(=O)c1ccc(OC)c(C)c1 (configuration not stated)	0.0	8.6	-10.9	15.8µM*	-1.1	-12.1
Nc1ccc(C(=O)O)cc1[N+](=O)[O-]	-4.7	-18.5	-5.5	-2.9%	0.0	-1.5
CCNC(=S)N(CCc1c(C)[nH]c2ccc(Cl)cc12)Cc1cccnc1	2.6	2.7	-10.0	1.3%	17.8	-3.5
O=C(CC(c1ccccc1)c1ccccc1)NCc1cccnc1	-0.6	1.0	-15.0	-5.2%	-0.9	-0.9
O=C(Nc1sc2c(c1C(=O)O)CCCCC2)c1ccco1	1.7	-4.0	3.8	-11.7%	0.7	-2.5
CC1OC(Nc2ccc(OC(F)(F)F)cc2)C(O)C(O)C1O (configuration not stated)	1.2	-8.2	-1.6	-7.4%	-0.3	-4.0
Nc1nn(-c2ccccc2)nc1C(=O)OCc1ccccc1F	nt	-13.5	nt	-18.6%	-2.1	-3.6
O=C(COc1ccccc1[N+](=O)[O-])N/N=C/c1ccncc1	0.3	0.2	1.0	-11.1%	0.5	nt
CC1CN(c2ncnc3c2cnn3-c2ccc(Cl)cc2)CC(C)O1 (configuration not stated)	-0.2	31.2*	0.2	-5.6%	-1.0	21.7
COc1ccc(C(C(=O)NC2CCCC2)N(C(=O)c2snc(C(N)=O)c2N)C2CCCC2)cc1OC (configuration not stated)	3.0	-2.1	-9.1	-15.1%	0.7	2.6
COc1ccc(OCC(O)CNC(=O)Nc2cc(F)ccc2C)cc1 (configuration not stated)	-3.5	38.2*	-31.7	-9.3%	-0.4	9.5
CCOCc1nnc(NC(=O)c2ccc(NC(C)=O)cc2)s1	-2.5	15.1	-4.2	-2.2%	0.0	-9.1
